The results in this text go back to PubChem BioAssay (NCI).

Compounds without any hit were thinned out: in the full panel of roughly 83,000, 20% have a hit.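 Each cell line was grown in a 96-well plate and treated with one concentration of compound for 48 hours. Values below 10 were considered active.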 Values without a mark were called inactive. Active and inactive are the calls of the source.

This experiment relates to UO-31 renal. Nature of the experiment: NCI-60 one-dose screen, 48 h (100 = growth as untreated, 0 = no growth, -100 = all killed). The settings on record: 10 µM unless noted.
As to `COc1cc2c(cc1OC)C(Cc1cc(OC)c(OC)cc1[N+](=O)[O-])=NCC2`, the growth is 66.9%.
Regarding `COc1ccc(-c2nc(SCC(C)C)nc(Nc3ccc([N+](=O)[O-])cc3)c2C#N)cc1`, the growth is 79.7%.
Take `O=C(/C=C/c1c[nH]c2ccccc12)c1cc2ccccc2o1`: the growth was 60.2%.
For `C/C=C(/C)C(=O)OC1C=C(CO)C(=O)C(OC(=O)C2(C)OC2C)C1C(C)C` (configuration not stated), the growth was -96.3% (active).
Consider `O=C(Nc1ccc(Cl)c(Cl)c1)O/N=C\c1c(Cl)ccc([N+](=O)[O-])c1Cl`, for which the growth was -32.6% (active).
As for `Oc1ccc(CN(Cc2ccc(C(F)(F)F)cc2)Cc2ccc(O)c3ncccc23)c2cccnc12`, the growth is 4.59% (active).
For `COc1cc(-c2nc(/C=C3/C(=O)Nc4ccccc43)c3ccccn23)cc(OC)c1OC`, the growth is 41.9%.
